± gives the standard deviation.
Key:
Details in all cases: modulator concentration 10 µM
[1] = system: RAW-Dual (murine macrophage reporter line); test: NF-kB reporter (SEAP) activity fold change vs agonist alone; higher = enhanced NF-kB activity
Procedure, shortened: (§1)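 Compound reached 10 μM final in each well by pin transfer, onto RAW-Dual murine macrophage reporter cells seeded at 50 000 per well in 384-well plates. After 1 hour at 37 °C, the cells were stimulated overnight with a PRR agonist. SEAP in the supernatant was read with QUANTI-Blue at 620 nm absorbance for NF-κB, and Lucia luciferase was read with QUANTI-Luc luminescence for IRF. Each signal was turned into fold change against the mean agonist-only control on the same plate, and two replicate plates were averaged with propagated errors.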

[2] = system: RAW-Dual (murine macrophage reporter line); test: IRF reporter (Lucia luciferase) activity fold change vs agonist alone; higher = enhanced IRF activity
Procedure, shortened: as §1

[3] = system: RAW-Dual (murine macrophage reporter line); test: viability score (confluency relative to resting cells, overnight) (fraction); higher = more viable, active = viable (0.7 or more)
Procedure, shortened: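 A compound met the cutoff when both of two confluency masks exceeded 70% of resting cells. Those masks were made with IncuCyte software from IncuCyte images of RAW-Dual macrophages treated overnight at 10 μM final. This is the basis of the viability score, which is confluency relative to resting cells.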

[4] = agonist: CpG ODN 1826 0.5 ug/mL

Compound	NF-kB reporter [1, 4]	NF-kB reporter ([1]; agonist: LPS 0.1 ug/mL)	NF-kB reporter ([1]; agonist: MPLA […])	IRF reporter ([2]; agonist: 3'3'-cGAMP 10 ug/mL)	IRF reporter ([2]; agonist: LPS 0.1 ug/mL)	IRF reporter ([2]; agonist: MPLA […])	viability score [3]
Cc1nc(-c2ccc(S(=O)(=O)N3C4CCC3CC(Oc3cccnc3)C4)cc2)co1 (stereo not drawn)	1 ± 0.093	1.08 ± 0.086	0.94 ± 0.051	1.04 ± 0.077	1.14 ± 0.087	1 ± 0.092	1.01 (active)
O=Cc1cn(CCOc2ccc(Cl)cc2)c2ccccc12	1.45 ± 0.12	0.883 ± 0.07	1.62 ± 0.06	0.685 ± 0.057	0.773 ± 0.081	0.613 ± 0.12	0.93 (active)
CCCCc1nc2cc(/C=C/C(=O)NO)ccc2n1CCN(CC)CC	1.6 ± 0.08	1.77 ± 0.14	2.71 ± 0.12	0.0513 ± 0.0098	0.266 ± 0.019	0.424 ± 0.05	0.0718 (inactive)
O=C(NC1CC(=O)N(c2ccc(F)cc2)C1)c1ccc(Cl)cc1 (stereo not drawn)	1.06 ± 0.054	1.11 ± 0.088	0.877 ± 0.039	0.944 ± 0.064	1.24 ± 0.11	1.2 ± 0.3	0.991 (active)
CC(C)C(=O)Nc1ccc([N+](=O)[O-])c(C(F)(F)F)c1	1.42 ± 0.3	1.06 ± 0.077	1.25 ± 0.2	0.762 ± 0.04	0.97 ± 0.11	1.04 ± 0.12	0.968 (active)
Cc1ccn2c(-c3csc(NCc4ccccc4)n3)c(C)nc2c1	0.787 ± 0.061	1.03 ± 0.048	1.19 ± 0.15	0.442 ± 0.05	1.38 ± 0.082	1.46 ± 0.12	1.01 (active)
CC(C)CN(C[C@@H](O)[C@H](Cc1ccccc1)NC(=O)O[C@H]1CCOC1)S(=O)(=O)c1ccc(N)cc1	1.51 ± 0.36	1.4 ± 0.43	1.63 ± 0.097	0.918 ± 0.028	1.29 ± 0.33	1.22 ± 0.14	0.998 (active)
CN(C)c1cncc(OC2CCN(S(C)(=O)=O)C2)n1 (stereo not drawn)	1.02 ± 0.12	1.12 ± 0.1	0.911 ± 0.04	0.836 ± 0.045	0.951 ± 0.064	0.923 ± 0.07	1.01 (active)
CCC(C(=O)Nc1cc(Cl)cc(Cl)c1)c1ccccc1 (stereo not drawn)	0.851 ± 0.05	1.16 ± 0.098	1.11 ± 0.045	1.09 ± 0.083	1.11 ± 0.062	0.97 ± 0.12	0.991 (active)
Cc1cc(OC2CN(C(=O)Cc3c[nH]c4ccccc34)C2)cc(=O)n1C1CC1	1.1 ± 0.055	1.1 ± 0.091	0.997 ± 0.11	1 ± 0.05	1.2 ± 0.076	1.23 ± 0.12	0.983 (active)
Nc1nc(NC2CC2)c2ncn([C@H]3C=C[C@@H](CO)C3)c2n1.Nc1nc(NC2CC2)c2ncn([C@H]3C=C[C@@H](CO)C3)c2n1.O=S(=O)(O)O	1.1 ± 0.26	1.02 ± 0.057	1.04 ± 0.093	0.864 ± 0.065	1.2 ± 0.15	1.07 ± 0.12	0.791 (active)
N#Cc1c(-n2ncnc2-c2cccc([N+](=O)[O-])c2)sc2c1CCCC2	0.954 ± 0.063	1.05 ± 0.085	0.932 ± 0.073	0.932 ± 0.033	1.46 ± 0.12	1.2 ± 0.15	1 (active)
N[C@H]1CONC1=O	1.08 ± 0.13	1.06 ± 0.057	1.03 ± 0.074	1.02 ± 0.1	0.957 ± 0.039	0.949 ± 0.1	1.01 (active)
O=C(c1ccccc1)c1ccc2n1CCC2C(=O)O (stereo not drawn)	0.921 ± 0.13	1.09 ± 0.14	0.895 ± 0.073	0.94 ± 0.048	1.15 ± 0.26	1.04 ± 0.16	0.996 (active)
Cc1ccc(CCC(=O)N2CC(N3C(=O)C4CC=CCC4C3=O)C2)cc1F (stereo not drawn)	0.728 ± 0.26	1.1 ± 0.1	1 ± 0.044	0.741 ± 0.037	1.05 ± 0.12	0.87 ± 0.092	1 (active)
CC(=O)Nc1ccc(NC(=S)NC(=O)C=Cc2ccc(Cl)cc2Cl)cc1	0.64 ± 0.05	0.741 ± 0.059	0.933 ± 0.095	0.428 ± 0.031	1.33 ± 0.12	1.3 ± 0.22	1 (active)
COc1cc(O)c2c(=O)cc(-c3ccc(O)cc3)oc2c1	1.15 ± 0.098	1.04 ± 0.076	1.01 ± 0.024	0.795 ± 0.11	0.959 ± 0.049	0.798 ± 0.099	0.997 (active)
Clc1ccc2c(c1)C(N1CCNCC1)=Nc1ccccc1O2	0.996 ± 0.26	1.02 ± 0.066	0.969 ± 0.07	0.893 ± 0.03	1.2 ± 0.25	1.28 ± 0.13	0.637 (inactive)
NC(C(=O)O)c1ccccc1F (stereo not drawn)	0.928 ± 0.11	0.966 ± 0.11	0.994 ± 0.039	0.939 ± 0.056	0.969 ± 0.053	0.81 ± 0.082	1 (active)
CCCc1cc(=O)[nH]c(=S)[nH]1	1.37 ± 0.11	1.07 ± 0.05	1.3 ± 0.11	0.611 ± 0.028	1.03 ± 0.082	0.903 ± 0.076	1.02 (active)
O=C(NC1CCCCCC1)c1ccc([N+](=O)[O-])cc1Cl	1.1 ± 0.084	0.94 ± 0.07	0.919 ± 0.1	0.804 ± 0.035	1.08 ± 0.14	1.08 ± 0.13	0.983 (active)
CCCOc1cccc(C=C2N=C(c3ccc(Cl)c([N+](=O)[O-])c3)OC2=O)c1	0.993 ± 0.094	1.07 ± 0.072	0.912 ± 0.055	1.02 ± 0.041	1.55 ± 0.17	1.04 ± 0.15	1.01 (active)
O=C(Cn1c(C(F)(F)F)nc2ccccc21)c1ccc(OC(F)F)cc1	0.916 ± 0.086	1.07 ± 0.084	0.884 ± 0.062	1.06 ± 0.061	1.3 ± 0.15	1.02 ± 0.072	1.01 (active)
COC(=O)C1=C(C)NC(C)=C(C(=O)OCCN2CCN(C(c3ccccc3)c3ccccc3)CC2)C1c1cccc([N+](=O)[O-])c1.Cl.Cl (stereo not drawn)	0.241 ± 0.082	0.588 ± 0.22	0.799 ± 0.051	0.132 ± 0.008	0.888 ± 0.27	1.32 ± 0.18	0.975 (active)

Reference: the supplement of paper PMC10646978
